Test results published in PubChem BioAssay (EPA / NIEHS).
Active and inactive are the calls of the source. How the source made its calls: active means hit-call score of the fitted dose curve at least 0.9, where 1 is the maximum; inactive means score below 0.9.

Experiment: APR_HepG2_MicrotubuleCSK_72hr: Apredica 72-hour HepG2 Assay for Microtubule CSK Stabilty (AID 2282919)
Settings: HepG2 microtubule cytoskeleton, high-content imaging, actives raise or lower the signal
Method: APR_HepG2_72hr is a cell-based, multiplexed-readout assay that uses HepG2, a human liver cell line, with measurements taken at 72 hours after chemical dosing in a 384-well plate.APR_HepG2_MicrotubuleCSK_72hr is one of 10 assay component(s) measured or calculated from the APR_HepG2_72hr assay. It is designed to make measurements of protein conformation, a form of conformation reporter, as detected with fluorescence intensity signals by HCS Fluorescent Imaging technology.Data from the assay component APR_HepG2_MicrotubuleCSK_72hr was analyzed into 1 assay endpoint. This assay endpoint, APR_HepG2_MicrotubuleCSK_72hr, was analyzed with bidirectional fitting relative to DMSO as the negative control and baseline of activity. Using a type of conformation reporter, measures of protein for gain or loss-of-signal activity can be used to understand the signaling at the cellular-level. Furthermore, this assay endpoint can be referred to as a primary readout, because this assay has produced multiple assay endpoints where this one serves a signaling function. To generalize the intended target to other relatable targets, this assay endpoint is annotated to the cell morphology intended target family, where the subfamily is cell conformation.
Cells were treated with dimethyl sulfoxide (DMSO) as a solvent control at a final concentration of 0.5% v/v or with compounds in DMSO with a resulting final DMSO concentration of 0.5% v/v. Compound treatment was done at concentrations of 0.39, 0.78, 1.56, 3.12, 6.24, 12.5, 25, 50, 100, and 200 uM in duplicate on each plate. Cells were treated with compounds for 1, 24, or 72 hr. Carbonyl […] m-chloro-phenylhydrazone (CCCP) and taxol were used as positive controls for mitochondrial function and cytoskeletal stability, respectively; DMSO served as the negative control for this experiment. Cells were fixed by the direct addition of 50 uL formaldehyde in Hank's Balanced Salt Solution (HBSS) to a final concentration of 3.7%. After incubation in the fixation medium for 30 min at room temperature (293-298 K), cells were rinsed twice with HBSS and treated with cell permeabilization buffer (16 uL of 0.5% Triton X-100) for 10 min at room temperature (293-298 K) before labeling. For mitochondrial membrane potential and mitochondrial measurements, pre-fixed cells were incubated with 50 uL of MitoTracker Red CMXRos (Invitrogen) at a concentration of 250 nM for 30 min before fixation. In the remaining cases, post-fixed cells were labeled by incubation with a multiplexed mixture of primary antibodies in HBSS for 60 min at room temperature (293-298 K) to detect immunoreactivity of c-Jun (1:500), phospho-histone H3 (1:100), phospho-histone H2A.x (1:200), p53 (1:400), alpha-tubulin (1:200) and Hoechst 33342 (2 ug/mL). Cells were labeled for multiplexed imaging on two separate plates: a) Hoechst 33342, MitoTracker Red, phospho-histone H3, and alpha-tubulin, and b) Hoechst 33342, phospho-histone H2A.x, and c-Jun. A final rinse with HBSS (50 uL) was performed before analysis. The primary and secondary antibodies for the proteins were phospho-histone H3 (rabbit anti-phospho-histone H3 and FITC-donkey anti-rabbit IgG), phospho-histone H2A.x (mouse anti-phospho-histone H2A.x and FITC-donkey anti-mouse IgG), c-Jun (rabbit anti-phospho-c-Jun and Cy3-donkey anti-rabbit IgG), p53 (sheep anti-p53 and Cy5-donkey anti-sheep IgG), alpha-tubulin (mouse anti-alpha-tubulin and Cy5-donkey anti-mouse IgG). These antibodies are available as the CellCiphr HepG2 assay kit (Millipore).Digital images of each well were captured using a Cellomics ArrayScan VTI (Thermo Scientific Cellomics) (0.8 NA objective, 0.63x optical coupler, and XF-93 filter set) at 20x magnification. The images were acquired using the autofocus feature of the ArrayScan instrument, which entails the following steps. First, the camera focuses on channel 1 (Hoechst 33342), where nuclei are identified. Second, a Z offset of 1 um is used for capturing mitochondria (MitoTracker Red). […]

Compound	outcome	AC50
O=S(=O)(O)c1ccc(N=Nc2c(O)ccc3cc(S(=O)(=O)O)ccc23)cc1	inactive	
Cn1cc[nH]c1=S	inactive	
CC(=O)c1ccccc1	inactive	
O=C(O)[C@H](O)[C@@H](O)C(=O)O	inactive	
NC(=O)N(O)[C@@H]1COc2cc(OCc3ccccc3)ccc21	inactive	
CCOc1ccc2[nH]cc(C(=O)NCc3ccccc3)c(=O)c2n1	inactive	
COCc1nnc(-c2ccc[n+]([O-])c2)n1-c1c(Cl)c(Cl)cc2[nH]c(=O)c(=O)[nH]c12	inactive	
Cc1nccn1-c1ccc(Sc2cccc(C3(C(N)=O)CCOCC3)c2)cc1	inactive	
NC(=O)N1c2ccccc2C=Cc2ccccc21	inactive	
OC[C@H]1O[C@@](CO)(O[C@H]2O[C@H](CO)[C@@H](O)[C@H](O)[C@H]2O)[C@@H](O)[C@@H]1O	inactive	
O=c1[nH]cnc2c1ncn2[C@H]1CC[C@@H](CO)O1	inactive	
COc1cc(C(C)C)c2c(c1)S(=O)(=O)N(COc1cc(=O)n3cccc(OCCN4CCCCC4)c3n1)C2=O	inactive	
OC(Cn1cncn1)(Cn1cncn1)c1ccc(F)cc1F	inactive	
O=C(O)c1ccc2c(c1)nc(C(=O)NC1CCN(C3CC3)CC1)n2Cc1cc(-c2ccc(Cl)s2)on1	inactive	
CCCCCCCC/C=C\CCCCCCCC(=O)OC[C@@H](O)[C@H]1OC[C@H](O)[C@H]1O	inactive	
CCc1cccc(CC)c1N	inactive	
Cc1nc(-c2ccccn2)ncc1C(=O)Nn1cc(C)c2cc(F)ccc21	inactive	
CCCCOC(=O)c1ccccc1	inactive	
CCn1nc(C)c2c1C(=O)NCC(c1ccc(O)cc1)=N2	inactive	
CCCCCCCCCCCCCCO		114 µM (active)

Compound	outcome	AC50
CCCCCCOC(=O)CC(CC(=O)OCCCCCC)(OC(=O)CCC)C(=O)OCCCCCC	inactive	
NC(=O)NN=Cc1ccc([N+](=O)[O-])o1		85.4 µM (active)
NC(N)=O	inactive	
O=C(O)c1cccc(C[C@@H]2COc3ccc(OCc4nc5cc(F)ccc5s4)cc3[C@@H]2O)c1	inactive	
C=CCc1cc(S(=O)(=O)c2ccc(O)c(CC=C)c2)ccc1O	inactive	
OCC(CO)(CO)CO	inactive	
OC[C@H]1O[C@@H]2O[C@H]3[C@H](O)[C@@H](O)[C@@H](O[C@H]4[C@H](O)[C@@H](O)[C@@H](O[C@H]5[C@H](O)[C@@H](O)[C@@H](O[C@H]6[C@H](O)[C@@H](O)[C@@H](O[C@H]7[C@H](O)[C@@H](O)[C@@H](O[C@H]1[C@H](O)[C@H]2O)O[C@@H]7CO)O[C@@H]6CO)O[C@@H]5CO)O[C@@H]4CO)O[C@@H]3CO	inactive	
CCN(CC)C(=S)SSC(=S)N(CC)CC		60.7 µM (active)
c1ccc2ncccc2c1	inactive	
OCCOCCOCCO	inactive	
CC(C)CC(C)O (stereo not given)	inactive	
CCOC(N)=O	inactive	
c1ccc2c(c1)-c1cccc3c1c-2cc1ccccc13	inactive	
CCCCCOC(C)=O	inactive	
CNC(C)=O	inactive	
CCCCCCCCN(C)C	inactive	
c1ccc(C(O[C@@H]2CCCN(CCc3ccc4c(c3)OCO4)C2)c2ccccc2)cc1	inactive	
CCCCCCCCCC	inactive	
CC[C@H](C)C(=O)O[C@H]1C[C@H](O)C=C2C=C[C@H](C)[C@H](CC[C@@H](O)C[C@@H](O)CC(=O)O)[C@H]21	inactive	
C[C@]12C=CC(=O)C=C1CC[C@H]1[C@@H]3C[C@@H](O)[C@](O)(C(=O)CO)[C@@]3(C)C[C@H](O)[C@@]12F	inactive	
